The target in one experiment is Albumin (Bos taurus) (UniProt P02769). Kind of experiment: compounds binding labelled BSA control protein – biochemical, small-molecule microarray, Alexa647 label, 635/667 nm fluorescence, artefact control for SMM control protein annotation, profiling panel (AID 1118).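 Further: score merges 667 nm emission intensity and signal-to-noise per printed compound spot.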 As to conditions: BSA-A647 binding, fluorescence 635 nm, higher = more signal.
A short description of experiment [1]: probe aXIP binding to arrayed compounds – biochemical, NeuroSMM set, 635/667 nm fluorescence, primary screen (AID 1119).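 Further: probe is the protein aXip251-270 applied at 1 µg/mL to compound-printed slides; binding of probe to printed compounds measured as 667 nm fluorescence plus signal to noise.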 Particulars: small-molecule microarray, higher = more signal, called active from +8 up or from −8 down.
Experiment [2] can be described thus: probe aNOTCH3 binding on compound microarray – biochemical, small-molecule microarray, 635/667 nm fluorescence, primary screen (AID 1120).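 Further: probe is a biotin-tagged antibody raised against NOTCH3 rather than NOTCH3 protein; score merges spot fluorescence near 667 nm with spot signal to noise.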 As to conditions: higher = more signal.
The nature of experiment [3]: probe aNOTCH2 binding on compound microarray – biochemical, small-molecule microarray, 635/667 nm fluorescence, primary screen (AID 1121).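 Further: score merges feature fluorescence read at 667 nm with its signal to noise.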 Particulars: higher = more signal.
For experiment [4], the target named is Carbonic anhydrase 2 (Homo sapiens) (UniProt P00918). Kind of experiment: compounds binding carbonic anhydrase 2 – biochemical, small-molecule microarray, Alexa647-labelled CAII, profiling panel (AID 1122). Particulars: CAII-A647 binding fluorescence, higher = more signal.
A short description of experiment [5]: COS7 lysate on small-molecule microarray, probe aHis, 635 nm (AID 1123).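 Further: z-score combines 667nm fluorescence intensity with signal-to-noise per printed compound spot.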 Particulars: COS7 cell lysate, fluorescence, higher = more signal.
Experiment [6] is described as follows: probe aLAP1 signal on lysate-treated microarray – cell lysate, small-molecule microarray, COS7 lysate, primary screen (AID 1124).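 Further: lysate comes from COS7 cells expressing LAP1 and is applied at 0.3 µg/mL; score merges spot fluorescence near 667 nm with signal-to-noise over triplicate slides.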 As to conditions: probe aLAP1, fluorescence, higher = more signal.
The subject of a further experiment is Sam68 (KHDRBS1). Kind of experiment: compounds binding KHDRBS1 protein – biochemical, small-molecule microarray, 635 nm fluorescence, primary screen (AID 1125).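 Further: score merges 667 nm channel intensity with signal to noise over triplicate slides.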 Particulars: higher = more signal.
Experiment [7] concerns Chordin-like protein 2 (CHRDL2). Description: compounds binding chordin-like 2 – biochemical, small-molecule microarray, 635 nm fluorescence, primary screen (AID 1126).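 Further: printed compound slides probed with Chrdl2 protein at 4 µg/mL for 1 h at 4 C; score merges 667 nm emission intensity with signal to noise over three replicate slides.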 Particulars: fluorescence 635 nm, higher = more signal.
Experiment [8] has as its target Concanavalin-A (Canavalia ensiformis) (UniProt P02866). Kind of experiment: compounds binding concanavalin A lectin – biochemical, small-molecule microarray, Alexa647 label, 635 nm, artefact control for SMM control protein annotation, primary screen (AID 1127).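 Further: z combines 667 nm emission intensity with signal-to-noise across three replicate slides.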 As to conditions: ConA-A647 binding fluorescence, higher = more signal.
Experiment [9] in a line: compounds binding Alexa647 anti-His antibody – biochemical, small-molecule microarray, 635 nm fluorescence, artefact control for SMM control protein annotation, primary screen (AID 1128).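 Further: score merges feature fluorescence with signal-to-noise for each printed compound spot.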 As to conditions: higher = more signal.
In experiment [10] the test system is Human papillomavirus type 1a E7 protein (residues 1-88). Description: HPV1a E7 small-molecule binders, primary screen, biochemical, small-molecule microarray, residues 1-88, 635 nm (AID 1129). Particulars: small-molecule microarray binding, fluorescence 635 nm; higher = more signal.
For experiment [11], the target named is Focal adhesion kinase 1 (Homo sapiens) (UniProt Q05397). Description: PTK2 protein binding on printed compound slides – biochemical, small-molecule microarray, 635/667 nm fluorescence, BSA, DTT, primary screen (AID 1130).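 Further: composite of spot emission at 667 nm and signal to noise over triplicate slides.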 As to conditions: 635 nm fluorescence, higher = more signal.
Sequence of Focal adhesion kinase 1 (Homo sapiens) (Q05397 whole entry, looked up): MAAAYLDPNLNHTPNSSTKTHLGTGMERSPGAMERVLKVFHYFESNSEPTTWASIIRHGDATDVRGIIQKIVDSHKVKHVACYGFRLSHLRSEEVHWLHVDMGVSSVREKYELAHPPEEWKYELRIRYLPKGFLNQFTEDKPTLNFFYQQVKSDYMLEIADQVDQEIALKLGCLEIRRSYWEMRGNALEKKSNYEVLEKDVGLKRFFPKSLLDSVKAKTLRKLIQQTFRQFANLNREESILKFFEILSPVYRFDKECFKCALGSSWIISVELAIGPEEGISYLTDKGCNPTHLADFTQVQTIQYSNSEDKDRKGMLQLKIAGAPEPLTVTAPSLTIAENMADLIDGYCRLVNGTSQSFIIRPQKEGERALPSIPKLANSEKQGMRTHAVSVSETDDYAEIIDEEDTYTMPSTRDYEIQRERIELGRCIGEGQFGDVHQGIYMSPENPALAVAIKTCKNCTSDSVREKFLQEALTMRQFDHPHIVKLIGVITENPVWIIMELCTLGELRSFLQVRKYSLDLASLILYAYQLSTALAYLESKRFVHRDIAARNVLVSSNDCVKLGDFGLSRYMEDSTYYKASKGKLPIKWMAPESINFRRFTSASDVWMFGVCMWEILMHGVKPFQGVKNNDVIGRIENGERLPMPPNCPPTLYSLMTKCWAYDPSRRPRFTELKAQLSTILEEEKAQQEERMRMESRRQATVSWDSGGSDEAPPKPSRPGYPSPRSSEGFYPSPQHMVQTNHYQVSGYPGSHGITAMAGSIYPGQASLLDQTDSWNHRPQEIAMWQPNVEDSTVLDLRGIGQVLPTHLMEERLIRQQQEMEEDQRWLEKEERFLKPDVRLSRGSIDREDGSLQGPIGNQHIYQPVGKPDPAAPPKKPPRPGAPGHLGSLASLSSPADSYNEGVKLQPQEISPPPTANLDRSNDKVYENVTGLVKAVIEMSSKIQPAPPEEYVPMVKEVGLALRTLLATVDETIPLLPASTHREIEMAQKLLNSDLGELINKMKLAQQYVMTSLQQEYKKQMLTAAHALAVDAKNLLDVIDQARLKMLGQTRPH
For experiment [12], the system named is Fibrinogen (Alexa647-labelled). Kind of experiment: Alexa647-fibrinogen binding to printed small molecules – biochemical, small-molecule microarray, 635/667 nm fluorescence, artefact control for SMM control-protein annotation, profiling panel (AID 1131).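 Further: z-score merges 667 nm fluorescence with per-spot signal-to-noise over triplicate slides.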 Particulars: fibrinogen-A647 binding fluorescence, higher = more signal.
In experiment [13] the target is Follistatin (Homo sapiens) (UniProt P19883). Kind of experiment: FST protein binding to printed compounds – biochemical, small-molecule microarray, 635/667 nm fluorescence, primary screen (AID 1132). Particulars: 635 nm fluorescence, higher = more signal.
Sequence of Follistatin (Homo sapiens) (P19883 whole entry, looked up): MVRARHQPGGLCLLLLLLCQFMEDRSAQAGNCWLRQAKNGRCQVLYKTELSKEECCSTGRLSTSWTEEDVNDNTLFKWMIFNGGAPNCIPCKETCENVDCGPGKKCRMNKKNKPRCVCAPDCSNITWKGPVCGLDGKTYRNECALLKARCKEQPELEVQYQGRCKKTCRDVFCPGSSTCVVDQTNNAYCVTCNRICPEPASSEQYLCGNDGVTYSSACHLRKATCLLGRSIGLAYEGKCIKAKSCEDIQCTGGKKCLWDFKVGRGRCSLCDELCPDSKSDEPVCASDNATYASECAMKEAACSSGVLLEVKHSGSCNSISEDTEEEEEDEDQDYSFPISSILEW
Experiment [14] deals with Fibroblast growth factor 2 (Homo sapiens) (UniProt P09038). Description: basic fibroblast growth factor binding to printed compounds – biochemical, small-molecule microarray, 635/667 nm fluorescence, primary screen (AID 1133). Particulars: FGF2, fluorescence 635/667, higher = more signal.
Sequence of Fibroblast growth factor 2 (Homo sapiens) (P09038 whole entry, looked up): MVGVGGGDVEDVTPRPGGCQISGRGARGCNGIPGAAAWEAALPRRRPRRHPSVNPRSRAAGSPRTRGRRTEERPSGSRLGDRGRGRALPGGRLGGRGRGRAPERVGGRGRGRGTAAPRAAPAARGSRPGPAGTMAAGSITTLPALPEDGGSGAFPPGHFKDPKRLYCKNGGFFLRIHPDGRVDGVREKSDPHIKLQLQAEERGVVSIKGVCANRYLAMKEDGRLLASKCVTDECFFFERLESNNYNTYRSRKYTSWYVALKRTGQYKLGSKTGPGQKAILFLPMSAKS
A short description of experiment [15]: JC-1 mitochondrial potential readout, lung cancer cells – cell-based, A549, JC-1 fluorescence, basal, 24 h, 100 nL, profiling panel (AID 1138).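 Further: A549 lung adenocarcinoma cells under basal conditions with no added stimulus; test concentration not given here.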 Particulars: higher = more signal.
The next experiment has as its system Lefty1. Kind of experiment: Lefty1 protein binding to printed compounds – biochemical, small-molecule microarray, 635/667 nm fluorescence, primary screen (AID 1139). Particulars: fluorescence 635/667, higher = more signal.
Experiment [16] deals with wheat germ agglutinin (Triticum aestivum), Alexa647-labelled. Kind of experiment: Alexa647-WGA lectin binding to printed small molecules – biochemical, small-molecule microarray, 635/667 nm fluorescence, artefact control for SMM control-protein annotation, profiling panel (AID 1140).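 Further: score merges 667 nm feature emission with signal to noise over triplicate slides.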 Particulars: WGA-A647 binding, 635 nm fluorescence, higher = more signal.
Experiment [17] concerns the target Luciferin 4-monooxygenase (Photinus pyralis) (UniProt P08659). Description: inhibition of purified Photinus pyralis luciferase – biochemical, luminescence, purified enzyme, 2006 set, primary screen (AID 1141).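 Further: cell-free assay with purified firefly luciferase at 100 ng per well in PBS; test concentration not given here.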 As to conditions: purified firefly luciferase, SteadyGlo luminescence, 30 min; higher = more signal, called active from +8 up or from −8 down.

Each structure is given as a SMILES string. Calls of active or inactive are those of the source.

Sequence of Concanavalin-A (Canavalia ensiformis) (P02866 whole entry, looked up): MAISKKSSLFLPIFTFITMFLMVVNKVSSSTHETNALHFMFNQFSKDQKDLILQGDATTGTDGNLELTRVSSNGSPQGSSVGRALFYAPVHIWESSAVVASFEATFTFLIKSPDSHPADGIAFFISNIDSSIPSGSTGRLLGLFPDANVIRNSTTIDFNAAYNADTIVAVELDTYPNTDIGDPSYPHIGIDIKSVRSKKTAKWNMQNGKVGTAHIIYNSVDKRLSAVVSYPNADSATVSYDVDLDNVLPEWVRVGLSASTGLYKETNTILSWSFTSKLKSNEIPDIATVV
Sequence of Luciferin 4-monooxygenase (Photinus pyralis) (P08659 whole entry, looked up): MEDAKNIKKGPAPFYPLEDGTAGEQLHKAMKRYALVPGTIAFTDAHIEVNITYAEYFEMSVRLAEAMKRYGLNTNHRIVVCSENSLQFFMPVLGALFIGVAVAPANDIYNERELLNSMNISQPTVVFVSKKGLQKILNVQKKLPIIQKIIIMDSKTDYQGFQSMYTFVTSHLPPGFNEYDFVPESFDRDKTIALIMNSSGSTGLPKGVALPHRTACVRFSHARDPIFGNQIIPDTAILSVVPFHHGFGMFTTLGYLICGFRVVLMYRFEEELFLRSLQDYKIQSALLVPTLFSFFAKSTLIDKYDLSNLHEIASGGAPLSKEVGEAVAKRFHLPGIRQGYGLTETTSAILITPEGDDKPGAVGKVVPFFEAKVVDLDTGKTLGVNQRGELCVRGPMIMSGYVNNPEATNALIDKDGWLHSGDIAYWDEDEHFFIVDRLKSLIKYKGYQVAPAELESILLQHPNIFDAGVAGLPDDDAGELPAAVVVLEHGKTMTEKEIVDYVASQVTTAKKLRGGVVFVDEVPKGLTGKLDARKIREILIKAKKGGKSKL
Sequence of Albumin (Bos taurus) (P02769 whole entry, looked up): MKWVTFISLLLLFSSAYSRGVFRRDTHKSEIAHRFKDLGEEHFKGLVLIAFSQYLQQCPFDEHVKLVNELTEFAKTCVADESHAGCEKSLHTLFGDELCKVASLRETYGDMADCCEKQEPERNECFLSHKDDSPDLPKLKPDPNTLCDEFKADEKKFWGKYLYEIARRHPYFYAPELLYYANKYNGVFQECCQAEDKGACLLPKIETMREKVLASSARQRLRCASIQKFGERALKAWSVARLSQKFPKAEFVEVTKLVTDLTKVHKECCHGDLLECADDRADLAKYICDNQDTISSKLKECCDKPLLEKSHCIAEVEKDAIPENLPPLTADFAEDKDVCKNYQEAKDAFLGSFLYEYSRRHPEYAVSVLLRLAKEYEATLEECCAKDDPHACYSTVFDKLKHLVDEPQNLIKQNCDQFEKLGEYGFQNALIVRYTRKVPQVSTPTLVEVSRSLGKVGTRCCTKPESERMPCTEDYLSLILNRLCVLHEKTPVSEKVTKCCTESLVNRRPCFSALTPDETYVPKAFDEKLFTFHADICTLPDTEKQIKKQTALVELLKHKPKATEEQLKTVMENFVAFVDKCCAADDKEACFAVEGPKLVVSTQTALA

For the compound `C=CCN1C(=O)[C@@]2(CCS(=O)(=O)c3ccccc3)N=C(c3ccc(OCCCO)cc3)O[C@H]2c2ccccc21`, the composite z-score was -0.567 with Albumin (Bos taurus); -0.0302 in experiment [2]; -0.0664 in [3]; 0.277 in [4]; 2.53 in experiment [5]; 0.207 in [6]. For the same compound, the composite z-score with Sam68 (KHDRBS1) amounted to 0.988; in experiment [7] it was 0.83; in experiment [8] it was 1.12; in experiment [9] it was 1.34; in experiment [10], 1.25; in experiment [11], 0.763. Also, the composite z-score in [12] is 0.884; in experiment [13] it was 1.45; in experiment [14], 1.78; in the experiment with Lefty1, 0.952; in experiment [16] it was 0.37. Also, the composite Z-score in experiment [1] is -0.101 (inactive). Moreover, the z-score in experiment [15] was 0.821; in experiment [17], -1.48 (inactive).

With `C=CCC(OC(C)=O)[C@@H]1[C@@H](N(Cc2ccc(-c3cccc(C(F)(F)F)c3)o2)C(=O)c2ccc(C)cc2)c2cc(OCCCO)ccc2N1C(=O)c1ccc2ccccc2c1` (stereo not given in full), the composite z-score in the experiment with Albumin (Bos taurus) was 0.149; in [2], -0.0377; in [3] it was -0.14; in experiment [4] it was 0.151; in experiment [5], 0.387; in [6] it was -0.0397. The composite z-score in the experiment with Sam68 (KHDRBS1) is -0.285; in experiment [7], 0.287; in experiment [8], 0.0961; in experiment [9], -0.276; in [10], -0.207; in [11] it was 0.187. Also, the composite z-score in [12] is 0.188; in experiment [13], 0.908; in [14], 0.0013; in the experiment with Lefty1 it was 0.398; in experiment [16], -0.0998. Also, in experiment [1], the composite Z-score was -0.0045 (inactive). Besides, the z-score was 1.23 in experiment [15] and -0.0536 (inactive) in [17].

As to `CCOC(=O)C1=CC[C@@H](c2ccccc2C(F)(F)F)N(S(=O)(=O)c2ccc(C)cc2)[C@H]1c1ccc(C#N)cc1`, the composite z-score was 0.733 in the experiment with Albumin (Bos taurus); 0.223 in [2]; -0.0211 in experiment [3]; 0.675 in [4]; 0.791 in [5]; 1.25 in experiment [6]. In addition, the composite z-score was 0.892 in the experiment on Sam68 (KHDRBS1); 0.475 in experiment [7]; 1.11 in experiment [8]; 0.915 in experiment [9]; 1.15 in experiment [10]; -0.0446 in experiment [11]. Further, the composite z-score in [12] was 0.647; in [13] it was 0.507; in [14] it was 0.437; in the experiment with Lefty1 it was -0.0373; in [16], 1.08. Besides, the composite Z-score in experiment [1] is -0.554 (inactive). The z-score in [15] was -1.92; in experiment [17] it was 1.47 (inactive).

As to `COCCOC(=O)N1C(=O)[C@@]2(c3cc(C#Cc4ccc(OC)cc4)ccc31)[C@H](c1ccc(O)cc1)N1[C@H](c3ccccc3)[C@H](c3ccccc3)OC(=O)[C@H]1[C@@H]2C(=O)N1CCCCCCC1`, the composite z-score with Albumin (Bos taurus) was 0.802; in experiment [2], 0.7; in [3] it was -0.131; in experiment [4], 0.466; in experiment [5], 2.11; in experiment [6], 0.575. For the same compound, the composite z-score is 0.722 in the experiment with Sam68 (KHDRBS1); -0.508 in experiment [7]; 0.498 in [8]; -1.01 in experiment [9]; 1.11 in [10]; 0.415 in [11]. For the same compound, the composite z-score in experiment [12] worked out at 0.377; in experiment [13] it was 1.25; in experiment [14], 0.408; in the experiment with Lefty1, 0.391; in experiment [16], 0.484. Further, the composite Z-score in [1] was -0.182 (inactive). Further, the z-score in experiment [15] was -0.421; in experiment [17], -0.564 (inactive).

In the case of `NCCCCCCNC(=O)[C@@H]1C[C@@H]2C(=O)N[C@@H](CCCCN)C(=O)N2[C@@H]1c1cccc(OCCO)c1`, the composite z-score was -0.907 with Albumin (Bos taurus); 0.645 in experiment [2]; 0.163 in experiment [3]; 0.584 in [4]; -0.191 in experiment [5]; 0.767 in experiment [6]. Further, the composite z-score amounted to 1.2 with Sam68 (KHDRBS1); 1.05 in experiment [7]; 0.718 in [8]; 1.24 in experiment [9]; 1.12 in experiment [10]; 1.21 in [11]. Further, the composite z-score in [12] was -0.0787; in experiment [13], 0.877; in [14], 0.485; with Lefty1, 1.4; in experiment [16], 0.641. Besides, the composite Z-score in [1] was 2.87 (inactive). Also, the z-score in experiment [15] was 0.81; in [17], 0.507 (inactive).

For the origin of these results see PubChem BioAssay.
